The source of these data is PubChem BioAssay (NCI).

SMILES strings stand for the structures. This is part of a sample that, as a whole, favours compounds with a hit. Of some 83,000 tested, about 20% had one in any assay.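 Cells were grown in 96-well plates and exposed to the test compound at a single concentration for 48 hours; results are reported as percent growth, with values below 10 considered active.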 Active and inactive are the calls of the source.

Holding throughout (assay): NCI-60 one-dose screen, 48 h (100 = growth as untreated, 0 = no growth, -100 = all killed)
The subject of assay [1] is EKVX NSCLC. The following applies: 10 µM unless noted.
Assay [2] deals with SN12C renal. The following applies: 10 µM unless noted.
Assay [3] deals with UO-31 renal. Particulars: 10 µM unless noted.
Assay [4] has as its system TK-10 renal. The following applies: 10 µM unless noted.
The subject of assay [5] is ACHN renal. Particulars: 10 µM unless noted.
Assay [6] concerns A498 renal. Particulars: 10 µM.
The subject of assay [7] is HL-60(TB) leukemia. The following applies: 10 µM unless noted.
Assay [8] concerns CCRF-CEM leukemia. Particulars: 10 µM unless noted.
The test system of assay [9] is MOLT-4 leukemia. The following applies: 10 µM unless noted.
For assay [10], the system named is SR leukemia. The following applies: 10 µM unless noted.
Assay [11] deals with RPMI-8226 leukemia. Particulars: 10 µM unless noted.
Assay [12] relates to OVCAR-5 ovarian. The following applies: 10 µM unless noted.
Assay [13] relates to OVCAR-4 ovarian. The following applies: 10 µM unless noted.
The subject of assay [14] is SK-OV-3 ovarian. The following applies: 10 µM unless noted.
For assay [15], the system named is IGROV1 ovarian. Particulars: 10 µM unless noted.
Assay [16] concerns OVCAR-3 ovarian. Particulars: 10 µM unless noted.
For assay [17], the system named is HS 578T breast. The following applies: 10 µM unless noted.
In assay [18] the test system is OVCAR-8 ovarian. Particulars: 10 µM unless noted.
Assay [19] has as its system CAKI-1 renal. Particulars: 10 µM unless noted.

`CC(=O)O[C@H](C[C@H](C(C)C)N(C)C(=O)[C@@H](NC(=O)[C@H]1CCCCN1C)C(C)(C)C)c1nc(C(=O)N[C@@H](Cc2ccccc2)C[C@H](C)C(=O)O)cs1`: the growth was 39.7% (inactive) in assay [1]; 17.9% (inactive) in assay [2]; 43% (inactive) in assay [3]; 52.6% (inactive) in assay [4]; 29% (inactive) in assay [5]; -6.47% (active) in [6]. Further, the growth was -26% (active) in [7]; 1.05% (active) in [8]; 6.26% (active) in assay [9]; 2.59% (active) in [10]; 16.8% (inactive) in assay [11]; 32% (inactive) in assay [12]. The growth was 41.6% (inactive) in assay [13]; 28.6% (inactive) in assay [14]; 18.9% (inactive) in assay [15]; -14.6% (active) in assay [16]; 16.7% (inactive) in assay [17].
Regarding `COC(=O)[C@@]1(C)CC[C@]2(C)CC[C@]3(C)C4=CC(=O)c5c(cc(O)c(O)c5C)[C@]4(C)CC[C@@]3(C)[C@@H]2C1`, the growth in assay [1] is 71.7% (inactive); in assay [2], 61.7% (inactive); in assay [3], 50.6% (inactive); in [4], 68.9% (inactive); in assay [5] it was 53.3% (inactive); in [6], 57.1% (inactive). In addition, the growth is 38.4% (inactive) in assay [7]; 26.9% (inactive) in assay [8]; 18.3% (inactive) in assay [9]; 51.2% (inactive) in [10]; 27% (inactive) in assay [11]; 119% (inactive) in assay [12]. The growth in [13] was 47.4% (inactive); in assay [14] it was 58.3% (inactive); in assay [15] it was 50.8% (inactive); in assay [16], 47.9% (inactive); in assay [17], 79.5% (inactive).
`CCCC[C@H](NC(=O)[C@H]1CCCCN1C)C(=O)N(C)[C@H](C[C@@H](OC(C)=O)c1nc(C(=O)N[C@@H](Cc2ccccc2)C[C@H](C)C(=O)OCC)cs1)C(C)C`: the growth was 47.8% (inactive) in assay [1]; 23.9% (inactive) in [2]; 31.9% (inactive) in [3]; -7.07% (active) in assay [4]; 13.5% (inactive) in assay [5]; -11.9% (active) in assay [6]. In addition, the growth in assay [7] was -25.7% (active); in [8], 8.81% (active); in assay [9] it was 12.7% (inactive); in assay [10], 4.92% (active); in assay [11], 10.7% (inactive); in assay [18] it was 21% (inactive). Also, the growth in [12] was 36.2% (inactive); in assay [13], 49.5% (inactive); in assay [14], -6.08% (active); in assay [15], 24.4% (inactive); in assay [16], 3.86% (active); in assay [17], 12.1% (inactive).
As to `N#Cc1c(Br)n(C2OC(CO)C(O)C2O)c2ncnc(N)c12` (stereo unspecified), the growth is 95.7% (inactive) in assay [1]; 60.3% (inactive) in assay [2]; 42.3% (inactive) in assay [3]; 115% (inactive) in [4]; 78.4% (inactive) in assay [5]; -16.3% (active) in assay [6]. The growth was -33.7% (active) in [7]; 8.19% (active) in assay [8]; 35.2% (inactive) in assay [18]; 95.5% (inactive) in assay [12]; 75.3% (inactive) in [13]; 78.3% (inactive) in [14]. Also, the growth in assay [15] is -35.1% (active); in assay [17], 39.5% (inactive).
In the case of `O=C(Nc1ccc(Cl)cc1)Nc1nccs1`, the growth in [2] is 50.4% (inactive); in assay [3] it was 40.3% (inactive); in assay [5], 54.4% (inactive); in assay [19], 22.6% (inactive); in assay [6] it was 8.26% (active); in [8], 6.31% (active). Further, the growth was 20.6% (inactive) in [9]; 27.3% (inactive) in [10]; 5.61% (active) in assay [11]; 24.9% (inactive) in assay [18]; 67.4% (inactive) in assay [12]; 81.1% (inactive) in assay [13]. Also, the growth in [14] is 33.1% (inactive); in assay [16] it was -26.6% (active); in [17], 49.9% (inactive).
Consider `C#Cc1ccc2c(c1)C(c1ccccc1F)=NCC(=O)N2C`, for which the growth was 48.9% (inactive) in assay [1]; 72.5% (inactive) in assay [3]; 75.5% (inactive) in assay [4]; 56.9% (inactive) in [5]; 55.1% (inactive) in assay [19]; 19.2% (inactive) in assay [6]. Moreover, the growth is 10.2% (inactive) in assay [7]; 58.8% (inactive) in [8]; 42.8% (inactive) in assay [9]; 37.8% (inactive) in assay [10]; 71.9% (inactive) in assay [11]; 85.5% (inactive) in assay [12]. Besides, the growth was 84.9% (inactive) in assay [13], 34% (inactive) in assay [14], 12.1% (inactive) in [16] and 64.1% (inactive) in [17].
Regarding `CC1=C([Te]c2ccc(O)cc2)C(=O)c2ccccc2C1=O`, the growth is -57% (active) in [1]; 11.5% (inactive) in assay [2]; 36.1% (inactive) in [4]; 5.62% (active) in [5]; -93.3% (active) in assay [19]; -25.8% (active) in [6]. In addition, the growth in assay [7] was -38% (active); in assay [8] it was -13.4% (active); in assay [9], -17% (active); in assay [10], -14.8% (active); in assay [18] it was 13.6% (inactive); in [12], 11.8% (inactive). Also, the growth was -32.9% (active) in [13]; -15.5% (active) in assay [14]; -27% (active) in assay [15]; -63.7% (active) in assay [16]; 8.43% (active) in assay [17].
For the compound `COC(=O)[C@H](Cc1c[nH]c2ccccc12)NC(=O)[C@@H](OC)[C@@H]1Cc2cc3cc(OC4CC(OC5CC(O)C(O)C(C)O5)C(O)C(C)O4)c(C)c(O)c3c(O)c2C(=O)[C@H]1OC1CC(OC2CC(OC3CC(C)(O)C(O)C(C)O3)C(O)C(C)O2)C(O)C(C)O1` (stereo partly specified), the growth is 10.6% (inactive) in assay [2]; -6.63% (active) in [3]; 8.12% (active) in assay [4]; 0.567% (active) in [5]; 19.5% (inactive) in assay [19]; -52.8% (active) in assay [6]. Besides, the growth in assay [7] was -8.66% (active); in assay [8] it was 5.66% (active); in assay [9], 0.755% (active); in assay [10], 4.93% (active); in assay [18] it was 11% (inactive); in [12], 15.3% (inactive). Besides, the growth in [13] was 0.345% (active); in assay [14], 18.2% (inactive); in assay [15], 23.4% (inactive); in [16] it was 4.79% (active); in [17], -13.6% (active).
